Most compounds without a hit are left out; they make up all but 5.6% or so of the library.
ALR inh: inhibitors of human ALR sulfhydryl oxidase, primary screen, biochemical, H2O2 detection, HRP-luminol luminescence, single point; FAD-linked sulfhydryl oxidase ALR (Homo sapiens), P55789; purified ALR, DTT oxidation; inhibition, % (concentration not given with the values); 290,000 tested, 3.8% active;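 active means mean replicate inhibition above about 79%, with every replicate also reaching it, limit read from the data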
PfM18AAP inh: PfM18AAP inhibitors, malaria aminopeptidase, primary screen, biochemical, QFRET, recombinant enzyme; M18 aspartyl aminopeptidase (Plasmodium falciparum 3D7); H-Glu-NHMec fluorogenic cleavage; inhibition, % at 7.35 µM; 290,000 tested, 1.2% active; AID 1822, 2009;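 active means inhibition above the campaign mean inhibition over all tested compounds plus 3 SD, cut at about 28% in these data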;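 further: 0% = plate median of test compound wells and 100% = 2 mM ZnCl2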
PfG6PD inh: PfG6PD enzyme inhibitors, primary screen, biochemical, fluorescence intensity, uHTS; PfGluPho enzyme, NADPH resazurin-diaphorase fluorescence; AID 504690, 2011; inhibition, % at 20 µM; 350,000 tested, 0.78% active; glucose-6-phosphate dehydrogenase-6-phosphogluconolactonase (Plasmodium falciparum 3D7);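 active means inhibition reaching at least a set limit at 20 µM in the primary screen, cut at about 59% in these data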;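 further: 0% = DMSO wells with substrate and 100% = DMSO wells lacking glucose-6-phosphate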
Cardio protect: cardioprotection against H2O2-induced cell death, primary screen, uHTS, H9c2 cells, ATPLite luminescence; 360,000 tested, 0.63% active; protection from H2O2 cell death, % at 20 µM; H9c2 cardiomyocytes, H2O2 injury protection, 2 h;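 active means compounds giving at least 50% protection of heart cells from peroxide-induced death in the single-dose screen, raw or plate-pattern-corrected value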;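 further: 0% = DMSO wells with peroxide and 100% = DMSO wells without peroxide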
PHOSPHO1 inh: PubChem AID 1565 | recombinant PHOSPHO1, absorbance phosphatase assay | inhibition, % at 13.3 µM | 290,000 tested, 1.1% active; in the data active means inhibition above about 60%
Target sequence (Q8TCT1 whole entry, looked up): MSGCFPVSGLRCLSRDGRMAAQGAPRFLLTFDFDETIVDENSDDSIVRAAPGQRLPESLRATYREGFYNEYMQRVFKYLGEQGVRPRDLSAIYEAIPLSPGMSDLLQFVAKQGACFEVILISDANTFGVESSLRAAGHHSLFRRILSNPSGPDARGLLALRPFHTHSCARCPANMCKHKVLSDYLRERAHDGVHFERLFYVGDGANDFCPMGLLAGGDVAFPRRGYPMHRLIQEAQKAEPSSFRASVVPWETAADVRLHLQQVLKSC
Active calls of the source: *; / = no result given.

SMILES	ALR inh	PfM18AAP inh	PfG6PD inh	Cardio protect	PHOSPHO1 inh
CCN(CC)C(=O)c1[nH]cnc1C(=O)NCC(=O)OCc1ccccc1	/	3	-4	105*	15
C=CCOc1ccccc1CNc1cccc(F)c1	45	2	-2	2	3
O=C(CSc1nnc(-c2ccc(O)cc2)n1Cc1ccco1)c1cccs1	99*	-7	-2	-6	-47
O=C(NCc1ccccc1Cl)C1(S(=O)(=O)c2ccc(Cl)cc2)CC1	/	-4	2	-3	45
CCN(C1CCCCC1)S(=O)(=O)CCNC(=O)c1ccc(OC)cc1	/	/	-4	2	/
O=c1c2cc3c(cc2[nH]c(=S)n1C1CCN(Cc2ccccc2)CC1)OCO3	93*	-2	25	2	16
Nc1nc(C(=O)N2CCOCC2)nn1C(=O)c1ccc(Cl)cc1	86*	-15	-5	12	-6
COc1ccc(C(=O)Nc2ccc(N3CCCCCC3)cc2)cc1S(=O)(=O)N1CCOCC1	98*	/	26	-13	/
CC(C)NS(=O)(=O)c1ccc2c(c1)NCC2	99*	-8	-3	1	-6
CC(=O)N1c2ccc(S(=O)(=O)N3CCC(C(=O)Nc4ccc(C)cn4)CC3)cc2CC1C (stereo not given)	-12	0	1	-1	31
CCOC(=O)CCCCCC(=O)Nc1ccc2c(c1)C(=O)N([C@H](C)CO)C[C@@H](C)[C@H](CN(C)S(=O)(=O)c1cn(C)cn1)O2	7	/	-7	-6	/
CC1(C(=O)NCc2ccc3c(c2)OCO3)CCN1C(=O)Cc1ccc(Cl)cc1Cl (stereo not given)	/	/	/	5	/
Cc1c2c(nc3ccccc13)CC(C)(C)CC2=O	94*	-2	-6	6	8
COc1ccc(-c2nc(NC3=NCCCCC3)sc2C)cc1	98*	1	5	-10	58
Cc1ccc(NNC(=O)c2ccno2)cc1Cl	99*	17	-4	-2	33
Cc1ccc(C(=O)NNC(=S)NC(=O)c2ccc(Cl)cc2Cl)cc1	64	-8	-22	54*	76*
O=C(N[C@H](Cc1cc(=O)[nH]c2ccccc12)C(=O)O)c1ccc(Cl)cc1	-4	-11	-4	6	11
O=Cc1ccccc1OCCOc1ccc([N+](=O)[O-])cc1	8	-3	4	0	3
COc1ccc(C(=O)NC(=S)NNC(=O)c2ccncc2)cc1Br	99*	/	-13	27	/
CNc1nnc(-c2cccc(N(C)C)c2)s1	99*	5	21	-18	-10
C=CCSC1=N/C(=C\C=C\c2ccco2)C(=O)S1	99*	11	27	6	70*
COc1cc(C(=O)OCCN2CCOCC2)ccc1O	96*	4	14	7	-4
CCCc1nc2ccccc2c(C(=O)N(CC)CC(=O)NCc2cccs2)c1CC	/	/	6	6	/
CC1(C(=O)Nc2cccc3ccccc23)CCN1C(=O)C1(c2ccccc2)CCCC1 (stereo not given)	/	/	/	-4	/
CCCCN(C(=O)c1ccc(S(=O)(=O)N(C)c2ccccc2)cc1)c1c(N)n(CCC)c(=O)[nH]c1=O	/	/	2	0	/
Cc1ccc(C(C)C)cc1S(=O)(=O)NCc1ccccn1	-9	3	6	-1	24
Cc1ccc(S(=O)(=O)NNC(=O)c2ccc(O)cc2)cc1	97*	28	3	5	1
O=C(Oc1cccc2c(=O)[nH]ccc12)c1ccccc1	/	-7	7	80*	-38
COc1ccc(-c2nc(CCl)cs2)cc1	/	-9	1	-11	-24
